Screening results (PubChem)
A selection: hits, their analogues and other compounds. The true share with any hit is near 21%.
Shiga toxin inh = blocks Shiga toxin action in Vero cells | Vero cells, Shiga toxin protein synthesis inhibition reporter | AID 2315 | 290,000 compounds, 9.2% hits | inhibition, % at 38.7 µM; in the data active means inhibition mostly above about 28%, no sharp cut-off; inactive means mostly below about 43%; further: 0% is about no effect
Pf growth 96h = P. falciparum growth inhibition at 96 hour, primary screen for plastid delayed-death inhibitors; P. falciparum luciferase reporter growth, 96 h; Potency, µM (doses to about 28.7 µM), for inactives: at the top dose activity change, negative = inhibition, actives largely listed as inhibitors; 320,000 compounds, 6.9% hits; AID 504834; further: potency means the concentration at half of the fitted maximal effect; on the % scale 0 is the no-effect control and ±100 the full control effect
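Parasite growth measured via integrated firefly luciferase reporter in P. falciparum. Infected erythrocytes at 2% hematocrit, 0.05% parasitemia final were treated 96 hours at 37 C under 5% CO2, and luminescence was read.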
Cycloheximide cs = counter-screen for Shiga toxin inhibitors: cycloheximide protein synthesis inhibition | 300,000 compounds, 12% hits | max response, % | cell reporter, cycloheximide protein synthesis inhibition counterscreen; in the data active means max response mostly above about 13%, no sharp cut-off; inactive means mostly below about 14%; further: read at 38.3 µM for the half of the compounds with a filed dose; 0% is about no effect
NS1 inh = blocks influenza NS1 protein function; Potency, µM (series often up to 46.1 µM), for the others: at the highest dose activity, positive = more growth; 270,000 compounds, 0.4% hits; AID 2326; calls by dose curve; further: potency means the concentration at half of the fitted maximal effect; actives are rising curves; nearly all actives have a fitted effect of over 50% in size
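OD600 was taken as the measure of yeast growth restored by compound in an NS1-expressing S. cerevisiae strain. Cells had been washed out of glucose medium and diluted 1:100 into galactose -URA medium, pH 6.0.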
Pf growth 48h = inhibits P. falciparum growth in the first generation, 48 h | 310,000 compounds, 5.9% hits | Potency, µM (highest dose often 28.7 µM), without a hit: top-dose activity change, negative = inhibition, usual class: inhibitors | P. falciparum luciferase growth in erythrocytes, 48 h; further: potency means the concentration at half of the fitted maximal effect; on the % scale 0 is the no-effect control and ±100 the full control effect
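Here the parasites carry a stable luciferase gene and grow inside erythrocytes in Albumax-based RPMI medium with compound for one erythrocytic cycle. Activity is scored as loss of luminescent signal.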
The depositor's hits bear a star; i = inactive; ? = inconclusive; · = no result shown; [ ] = remark or other dose. Unless noted, the call rests on the fitted dose curve; in most records, active means well fitted inhibition curve with a large enough effect; inconclusive means small, poorly fitted or top-dose-only effect, or another doubt; inactive means no such curve, though single readings can be large or run the other way.

SMILES	Shiga toxin inh	Pf growth 96h	Cycloheximide cs	NS1 inh	Pf growth 48h
Cc1cc(/C=C(\C#N)C(=O)NC2CC2)c(C)[nH]1	94*	53%	68*	7%	165%
C=CCN=C1S/C(=C/c2ccc([N+](=O)[O-])cc2)C(=O)N1CC=C	-2	?	-1	-6%	-7%
Cc1ccc(C(=O)COC(=O)c2cc(Cl)nc3ccccc23)cc1C	-5	48%	7	4%	?
Cc1csc(NC(=O)c2cc3c(s2)CCC3)n1	86*	170%	64*	-3%	159%
CCCCNC(=O)CSc1nnc(NC(C)=O)s1	52	15%	-1	-1%	-1%
CC(c1ccccc1)N1C(=O)/C(=C/c2ccncc2)SC1=S (stereo unspecified)	-6	?	1	-76%	?
COc1ccc(C2=Nn3c(nnc3-c3ccc(OC)c(OC)c3)SC2)cc1OC	-5	·	5	·	·
O=C(Cc1ccc(Br)cc1)N1CCN(c2ccccc2)CC1	29	50%	17	-78%	-5%
CCCC(=O)N(Cc1cccnc1)c1nc2c(OC)ccc(Cl)c2s1	-7	12µM*	-8	1%	?
O=C(CSc1nnnn1-c1cccc2ccccc12)Nc1ccc(C(=O)O)cc1	4	243%	1	5%	29%
COc1ccccc1C(=O)NCC(=O)OCC(=O)c1cccc2ccccc12	·	30%	·	·	-18%
O=[N+]([O-])c1ccc(CNc2cccc(Cl)c2)s1	25	78%	-2	-33%	?
Clc1ccc(-c2nnc(N3CCCC3)nn2)cc1	145*	0.59µM*	34*	-34%	0.37µM*
COc1ccc(C(CNC(=O)C(C)Oc2ccc(Br)cc2)N2CCCC2)cc1 (stereo unspecified)	·	?	·	·	12µM*
[S-]C(=Nc1ccc(Cl)cc1)N[n+]1ccccc1	37*	-9%	30*	-2%	15%
O=C(CSc1nnc(Nc2ccccc2F)s1)NC1CC1	·	-38%	·	·	74%
CN(Cc1ccccc1)C(=O)CCC1CCN(S(C)(=O)=O)CC1	-19	12µM*	3	6%	0%
COc1ccc(Cl)cc1NC(=O)CCc1nnc2ccc(N3CCC4(CC3)OCCO4)nn12	-7	-17%	1	-12%	?
Cn1cccc1Cc1nnc(SCC(=O)NC2CCCC2)n1CCc1ccccc1	-2	8.3µM*	-3	?	·
C=CCn1c(NC(=O)c2ccc(C)cc2)nc2ccccc21	42	-51%	16*	4%	?
O=C(NC1CCSc2ccccc21)c1cccc(Cl)c1 (stereo unspecified)	-16	15µM*	1	10%	?
COc1ccccc1Nc1ncnc2sccc12	-3	6%	3	5%	-1%
CCOc1ccc(NC(=O)CN(c2ccc(OCC)cc2)S(=O)(=O)c2c(C)[nH]c(=O)[nH]c2=O)cc1	-8	7%	1	·	-22%
COC(=O)c1cc(NC(=O)c2cc3ccccc3o2)cc(C(=O)OC)c1	-3	-16%	-3	-5%	-3%
O=C(CN(CCN1CCOCC1)C(=O)Cn1nnc(-c2ccc(F)cc2)n1)NC1CCCCC1	16	6.6µM*	4	-14%	·
SMILES	Shiga toxin inh	Pf growth 96h	Cycloheximide cs	NS1 inh	Pf growth 48h
N#Cc1cn(Cc2ccncc2)c(=O)[nH]c1=O	6	-33%[1.15 µM]	-7	3%	27%
O=C(/C=C/c1ccc(O)c(O)c1)O[C@H](Cc1ccc(O)c(O)c1)C(=O)O	12	8%	0	5.6µM*	59%
CC(=O)Nc1ccc(OCc2cccc([N+](=O)[O-])c2)cc1	82*	18%	29*	-2%	55%
CSc1ccccc1C(=O)C1CCCN(C(=O)c2csnn2)C1 (stereo unspecified)	90*	10%	31*	0%	22%
Cc1nn(C(=O)c2cccs2)c(C)c1CN1C(=O)c2ccccc2C1=O	-17	·	-4	2%	·
CCCn1c(C)cc(C(=O)COC(=O)c2nccnc2N)c1C	35	232%	15	·	i
Cc1cc(C=C2C(=O)c3ccccc3C2=O)c(C)n1-c1ccc(Cl)cc1	-6	23%	14*	-3%	11%
CCc1nnc(NS(=O)(=O)c2ccc(N=Cc3c(C)[nH]n(-c4ccc(C)c(C)c4)c3=O)cc2)s1	10	-16%	12*	-2%	5%
O=C(N/N=C/c1ccc2c(c1)OCO2)c1ccc2c(c1)OCO2	72*	96%	42*	5%	15%
Nn1c(SCC(=O)N2CCOCC2)nnc1C1CC1	-17	9%	-2	-4%	1%
Nc1nc(-c2ccccc2)nc2sc3c(c12)CCCC3	124*	-1%	53*	-5%	153%
NC(=O)c1ccccc1NC(=O)/C=C/c1ccccc1	63*	3%	34*	-12%	165%
CCOC(=O)N1CCC(N2Cc3cccc(C(=O)NCc4ccccn4)c3C2=O)CC1	-4	15%	1	?	·
CCN(CC)CCNC(=O)C1CCC(=O)N(c2ccc(OC)cc2)C1c1ccc(F)cc1 (stereo unspecified)	-3	57%	-4	1%	7%
COc1ccc2c(c1)c(=O)c(C(=O)O)c(-c1ccc3c(c1)OCO3)n2C	13	-12%	5	3%	6%
CC(C(=O)NC(C)(C)C)N1C(=O)c2cccc3cccc(c23)C1=O (stereo unspecified)	-7	16%	4	·	-12%
FC(F)(F)c1ccccc1N/N=C/c1cccnc1	27	?	22	-49%	?
O=C(c1cc(N2CCOCC2)c(F)cc1[N+](=O)[O-])N1CCOCC1	-3	?	2	19%	-12%
Cc1ccc(-c2noc(CSc3nnc(Cc4ccccc4)n3-c3ccc(Cl)cc3)n2)cc1	-9	9.3µM*	-2	22%	·
O=C(NCCS(=O)(=O)NCC1CCCO1)c1ccccc1 (stereo unspecified)	·	-2%	·	·	1%
Cc1ccc(C(=O)Nc2ccc(C(=O)N/N=C/c3ccncc3)cc2)cc1	12	-13%	18	·	23%
Cc1cccc(C)c1OCc1cc(C(=O)N2CCN(Cc3nccn3C)CC2)no1	21	?	12	-5%	-5%
CCOC(=O)c1oc2c(c1C)/C(=N/O)CCC2	66*	84%	41*	-25%	46%
COCCCNC(=O)CSC1=Nc2ccccc2C2=NC(c3ccccc3)C(=O)N12 (stereo unspecified)	21	?	-7	·	-1%
COc1ccc2c(CC(=O)OCC(=O)Nc3cccc(C)c3)coc2c1	·	-5%	·	·	23%
CN1CCN(C2=Cc3ccccc3Sc3cc(F)c(Cl)cc32)CC1	-12	?	-3	-20%	5.2µM*
